Source: PubChem BioAssay
Sm TGR inh = qHTS Assay for the Inhibitors of Schistosoma Mansoni Peroxiredoxins | Schistosoma mansoni thioredoxin glutathione reductase (TGR), Q962Y6 | purified TGR, DTNB reduction, TNB absorbance 405 nm | Potency, µM (titrated, usually from 114 µM), without a hit: at the top dose activity change, negative = inhibition, most hits filed as inhibitors | actives 3% (n = 360,000); note: potency is the fitted concentration of half-maximal effect; nearly all actives have a fitted effect of over 60% in size
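TGR 20 nM + NADPH 100 uM (dispensed conc.), cpd preinc 15 min RT; start with NADPH (500 uM addition) then DTNB (15 mM addition). Kinetic TNB absorbance, 405 nm filter. Four-parameter Hill fit across titration.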
HCMV antiviral = qHTS Assay for inhibitors of the human cytomegalovirus (HCMV) | HFF cells, HCMV-luciferase reporter, 72 h; hits give low values | actives 4.5% (n = 410,000) | activity change, negative = inhibition, % at 57.5 µM; in the data active = activity change below about -60%; inconclusive = no clear call, values can overlap the other calls; inactive = above about -39%
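Steps: HFFs plated, 16 h 37C; compounds added; HCMV-luciferase added to MOI 1 PFU/cell; 72 h 37C; OneGlo reagent, 5 min room temperature; luminescence read, normalized to controls.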
FBPA Giardia inh = qHTS Assay for Inhibitors of Fructose-1,6-bisphosphate Aldolase from Giardia Lamblia | A8B2U2 | purified Giardia FBPA | Potency, µM (titrated, usually from 59.6 µM), for inactives: at the top dose activity, negative = inhibition, most hits filed as inhibitors | actives 0.71% (n = 290,000) | AID 2451, 2010; note: potency is the fitted concentration of half-maximal effect; nearly all actives have a fitted effect of over 55% in size
Target sequence (A8B2U2 whole entry, looked up): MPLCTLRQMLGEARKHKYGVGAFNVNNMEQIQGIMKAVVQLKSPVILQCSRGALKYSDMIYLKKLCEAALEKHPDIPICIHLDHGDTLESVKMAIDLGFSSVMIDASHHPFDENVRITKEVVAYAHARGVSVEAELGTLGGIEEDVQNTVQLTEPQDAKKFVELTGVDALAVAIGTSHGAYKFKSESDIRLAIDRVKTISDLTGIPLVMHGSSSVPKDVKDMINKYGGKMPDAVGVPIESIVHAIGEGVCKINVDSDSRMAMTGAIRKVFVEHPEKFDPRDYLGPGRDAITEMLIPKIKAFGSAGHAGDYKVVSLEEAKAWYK
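40 nM FBPA preincubated 10 min at RT with compound (up to 57.5 uM final), then substrate plus GAPDH/TPI/NAD/arsenate coupling and diaphorase/resazurin added. Fluorescence read after 20 min at RT, 525/598 nm.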
Pf growth 96h = Primary qHTS for delayed death inhibitors of the malarial parasite plastid, 96 hour incubation; actives 6.9% (n = 320,000); Potency, µM (doses to about 28.7 µM), for inactives: at the highest dose activity change, negative = inhibition, usual class: inhibitors; P. falciparum luciferase reporter growth, 96 h; AID 504834, 2011; note: potency is the fitted concentration of half-maximal effect
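Plates of compound plus infected erythrocytes (2% hematocrit, 0.05% parasitemia final) incubate 96 hours, 37 C, 5% CO2. Detection reagent added; reduced luminescence from the parasites' luciferase reporter flags inhibition.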
Pf growth 48h = Primary qHTS for delayed death inhibitors of the malarial parasite plastid, 48 hour incubation; Potency, µM (series often up to 28.7 µM), without a hit: at the top dose activity change, negative = inhibition, hits mostly inhibitors; actives 5.9% (n = 310,000); P. falciparum luciferase growth in erythrocytes, 48 h; note: potency is the fitted concentration of half-maximal effect
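First compound was added to culture medium, then infected red cells at 0.1% parasitemia and 2% hematocrit (final). After incubation at 37 C under 5% CO2, luciferase detection reagent was dispensed and light output recorded.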
* hit, by the source's call; u = inconclusive; x = not tested or not shown; [ ] = dose if it differs, or a comment. Rows were chosen to be rich in hits. Some 14% of all compounds tested hit in one or more screens of this group. Unless noted, calls come from the whole dose curve; as a rule, active = well fitted curve in the direction sought with a large enough effect; inconclusive = small, poorly fitted or top-dose-only effect, or another doubt; inactive = no such curve, though single readings can be large; an effect the other way counts as inactive or inconclusive. % is set by controls: 0 for no effect and ±100 for the full control effect.

SMILES	Sm TGR inh	HCMV antiviral	FBPA Giardia inh	Pf growth 96h	Pf growth 48h
C/C(=N\NC(=O)Cc1ccc(Cl)cc1)c1ccccc1O	0.1%	-67.2*	-8.7%	-88.8%	u
CC(Sc1nnnn1C)C(=O)Nc1ccccc1-c1ccccc1 (centres undefined)	-17.9%	u	1.2%	-70.0%	10.0%
CC1(C)Cc2c(C#N)c(NCC3CCCO3)nc(-c3ccco3)c2CO1 (centres undefined)	4.47µM*	-2.4	-21.1%	x	u
O=C(CCN1C(=O)/C(=C/c2ccccc2Cl)SC1=S)NNC(=O)c1ccccc1O	0.5%	20.9	3.6%	52.9%	10.7%
CCOC(=O)/C=C(\C)Sc1cc(=O)oc2ccccc12	22.4µM*	-6.6	2.4%	u	u
O=C(COc1ccc(Cl)cc1)Nc1ccc(-c2nc3ccccc3s2)c(O)c1	2.2%	-12.1	x	x	x
COc1cc(NC(=O)C2CC(c3c(F)cccc3Cl)=NO2)c(OC)cc1Cl (centres undefined)	-21.0%	2.6	0.7%	10.4µM*	-28.9%
O=C(c1cnccn1)N1CCC2(CCCN(c3ccncc3)C2)CC1	x	x	-5.9%	x	x
CC(C)N(Cc1ccccc1)S(=O)(=O)c1cccs1	-23.4%	-19.8	-6.1%	27.1%	-1.7%
CCOc1ccccc1CNC(=O)CC(C)n1ccc(C)n1 (centres undefined)	1.2%	-0.9	x	x	x
COc1ccc(/C=N/Nc2cc(C)nc3ccc(Br)cc23)cc1	-5.6%	-98.1*	4.0%	0.465µM*	0.262µM*
Cn1cccc1Cc1nnc(SCC(=O)NCc2ccccc2)n1-c1ccc(F)cc1	u	2.8	1.2%	u	x
O=C(O)c1cccc(S(=O)(=O)Nc2ccc3c(c2)CCC3)c1	-12.9%	18.4	2.6%	4.15µM*	39.1%
CC(C)n1c(-c2ccc(C(C)(C)C)cc2)n[nH]c1=S	0.8%	-72.1*	-0.6%	32.6%	31.6%
Cc1nc(Nc2cc(F)ccc2C)c2nnn(Cc3ccccc3)c2n1	11.0%	-21.0	-7.4%	295.8%	-0.4%
COc1ccc2oc(-c3ccc(C)c(NC(=O)c4ccc(N5CCCCC5)c([N+](=O)[O-])c4)c3)nc2c1	-0.8%	22.0	x	x	x
O=C(COC(=O)c1ccc(S(=O)(=O)N2CCOCC2)cc1)NC1CCCCCC1	12.2%	-22.8	0.0%	-12.1%	-23.9%
c1ccc(N2CCN(Cc3nnc(-c4ccc5c(c4)OCO5)o3)CC2)cc1	7.7%	9.6	x	x	x
Cc1ccc(S(=O)(=O)N2CCCC2CNC(=O)C(=O)NC2CCCC2)cc1 (centres undefined)	-4.2%	20.8	x	u	-11.1%
CN(C(=O)c1ccc(NC(=O)Cc2cccc(NC(=O)C3CCCN(C(=O)C4CCCC4)C3)c2)cc1)C1CCCC1 (centres undefined)	6.6%	-23.7	x	3.7µM*	11.7µM*
N/C(=N\N=C/c1ccc(Br)cc1)N/N=C\c1ccc(Br)cc1	-10.4%	-24.2	-6.5%	32.3%	u
Cc1cc(C)c2[nH]c(=O)c(C(c3nnnn3CC3CCCO3)N3CCCC(C)C3)cc2c1 (centres undefined)	12.6µM*	-9.5	-27.8%	x	14.7µM*
O=C(NCCc1c[nH]c2ccccc12)/C(=C\c1cccs1)NC(=O)c1ccccc1	3.0%	u	-3.1%	14.7µM*	u
CCN(CC(=O)Nc1cc(Cl)cc(Cl)c1)CC(=O)NC1CCS(=O)(=O)C1 (centres undefined)	x	-28.2	x	x	x
C[C@@H](C(=O)O)c1ccc(C(=O)c2ccccc2)s1	x	x	12.4%[21.7 µM]	-14.4%[12.8 µM]	6.0%[12.8 µM]
SMILES	Sm TGR inh	HCMV antiviral	FBPA Giardia inh	Pf growth 96h	Pf growth 48h
O=C(N/N=C/c1cccnc1)c1ccc2c(c1)OCCO2	2.3%	2.9	-2.3%	45.6%	77.9%
Cc1[nH]c(=O)c(C(=O)/C=C/c2ccccc2F)c2c1CCCC2	100µM*	-101.9*	-13.7%	5.22µM*	3.29µM*
CCCc1nc2oc3c(OC)ncnc3c2c2c1COC(C)(C)C2	-12.5%	-34.8	0.1%	6.57µM*	x
COc1ccc(C(CNC(=O)CCNS(=O)(=O)c2ccc(Br)cc2)N2CCOCC2)cc1 (centres undefined)	x	0.0	x	x	x
Cn1cccc1C(=O)Nc1nc(-c2ccccn2)cs1	0.2%	-87.8*	u	14.7µM*	u
COc1cccc(NC(=O)CS(=O)(=O)Cc2nc(-c3ccc(C)cc3)oc2C)c1	-26.1%	-23.3	-0.5%	u	-0.3%
Cc1cc(NC(=O)c2ccccc2)ncc1NC(=O)c1ccco1	22.4µM*	170.8	u	x	33.3%
CN(C)c1ccc2nc3ccc(=O)cc-3sc2c1	x	-78.0*	x	x	x
CNc1cncc(-c2ccoc2)n1	x	-9.1	x	x	x
CC(C)Cc1nc(NCCN2CCOCC2)c(C#N)c2c1COC(C)(C)C2	-21.1%	-30.8	-0.7%	x	11.7µM*
Cc1sc2ncnc(N3CCC(C(=O)Nc4nc(-c5ccc(F)cc5)cs4)CC3)c2c1C	6.2%	-65.4*	x	u	u
c1csc(C2C3=C(Nc4ncnn42)c2ccccc2OC3)c1 (centres undefined)	44.7µM*	u	-18.8%	13.1µM*	u
COc1ccc(Oc2nc(-c3ccncc3)nc3ccccc23)cc1	-1.9%	18.0	-1.0%	u	u
COc1ccccc1/C=C1/C(=N/O)C2CCN1CC2	-1.4%	34.3	-0.9%	-3.9%	11.7µM*
Cc1ccc2cc(C)c(NCCO)nc2c1	-0.1%	-60.3*	0.9%	-9.2%	-9.0%
C=CCn1c(C)cc(-c2csc(NCC)n2)c1C	-5.6%	-63.1*	u	u	u
CN1/C(=C\C(=O)c2cncc(Br)c2)C(C)(C)c2ccccc21	-16.6%	-72.7*	-20.2%	u	u
CN(CCOc1ccccc1)CC(O)COc1ccccc1 (centres undefined)	-6.7%	-19.8	8.6%	29.0%	12.7%
CC(C)Oc1cccc(NC(=O)C2(C)CCN2C(C)C)c1 (centres undefined)	x	2.4	x	x	x
C[C@@H]1CN([C@H](C)CO)C(=O)c2cccc(NC(=O)Nc3ccc(F)cc3)c2O[C@H]1CN(C)C(=O)Nc1ccc(C(F)(F)F)cc1	x	-61.2*	x	x	x
